In the library only some 31% were active in any assay of this set; here they are far more common.
CYP2C9 activ: human CYP2C9 activators, primary screen, biochemical, luminescence | Cytochrome P450 2C9 (Homo sapiens), P11712 | recombinant CYP2C9, luciferin-H conversion; hits give high values; factor 1 = untreated enzyme, 0 = blocked | activation factor at 5 µM | hit rate 1.4% among 96,000 | AID 1024, 2008;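 active means activation factor of 2 or more for CYP2C9 at a 5 µM dose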;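 further: 0 = sulfaphenazole-blocked wells and 1 = vehicle-only wells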
CYP2C19 activ: human CYP2C19 activators, primary screen, biochemical, luminescence | 96,000 tested, under 10 active | activation factor at 5 µM | recombinant CYP2C19, luciferin-H EGE luminescence; hits give high values; 0 = fully inhibited enzyme, 1 = untreated enzyme;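 active means activation factor of at least 2 at 5 µM in the primary screen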;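 further: 0 = wells with 2.5 mM tranylcypromine and 1 = vehicle-only wells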
CYP2C19 inhib: blockers of cytochrome P450 2C19 activity – biochemical, luminescence, ADME assay, primary screen. P33261. CYP2C19 Supersomes, luciferin-H EGE luminescence, 30 min. inhibition, % at 5 µM. hit rate 21% among 96,000. AID 778, 2007;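 active means CYP2C19 inhibition above a set limit at 5 µM in the primary screen, cut at about 50% in these data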;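 further: plate controls were negative control wells for no effect and 2.5 mM tranylcypromine positive control for full effect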
PLAP act: PLAP enzyme activators, biochemical, luminescence, HTS. AID 696, 2007. purified PLAP enzyme, luminescent substrate read-out; hits give high values. activation fold at 20 µM. hit rate 1.2% among 96,000. Alkaline phosphatase, placental type (Homo sapiens), P05187; in the data active means activation fold above about 2
Target sequence (P05187 whole entry, looked up): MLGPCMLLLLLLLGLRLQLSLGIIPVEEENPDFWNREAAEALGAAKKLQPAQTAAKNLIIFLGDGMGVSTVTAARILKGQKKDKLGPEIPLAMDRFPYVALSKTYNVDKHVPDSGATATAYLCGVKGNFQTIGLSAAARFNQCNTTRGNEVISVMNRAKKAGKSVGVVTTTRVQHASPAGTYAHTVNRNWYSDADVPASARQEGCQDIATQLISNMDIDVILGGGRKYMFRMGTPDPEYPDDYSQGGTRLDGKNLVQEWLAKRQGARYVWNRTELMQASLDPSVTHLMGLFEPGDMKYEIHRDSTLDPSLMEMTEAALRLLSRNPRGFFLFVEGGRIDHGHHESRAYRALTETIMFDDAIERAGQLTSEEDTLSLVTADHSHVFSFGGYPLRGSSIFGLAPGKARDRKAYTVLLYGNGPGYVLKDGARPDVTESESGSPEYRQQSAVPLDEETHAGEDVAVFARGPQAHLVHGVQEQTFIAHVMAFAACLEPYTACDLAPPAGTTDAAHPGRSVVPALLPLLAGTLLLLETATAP
CYP2C9 inhib: blockers of cytochrome P450 2C9 activity – biochemical, luminescence, ADME assay, primary screen. P11712. CYP2C9 Supersomes, luciferin-H conversion. inhibition, % at 5 µM. hit rate 20% among 96,000;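 active means blocking of liver enzyme CYP2C9 beyond about 50% at 5 µM, limit read from the data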
* = called active by the depositor; . = not tested or not shown.

SMILES | CYP2C9 activ | CYP2C19 activ | CYP2C19 inhib | PLAP act | CYP2C9 inhib
Nc1cc(C(=O)O)ccc1N1CCCCCC1 | 1.1 | 1.1 | -5 | 0.8 | -11
CCC(OC(=O)c1ccco1)C(=O)NCc1ccco1 (stereo not given) | 0.9 | 0.7 | 33 | 1 | 7
CCOC(=O)CNC(=O)Nc1ccccc1C(=O)OC | 1 | 0.8 | 23 | 1 | -1
CCN1CCN(C(c2ccccc2OC)c2nnnn2C2CCCCC2)CC1 (stereo not given) | 1.1 | 1.2 | -17 | 1.8 | -14
O=C(NC1CCN(Cc2ccccc2)CC1)C1CCCN(S(=O)(=O)c2cccc3nonc23)C1 (stereo not given) | 1.1 | 0.5 | 53* | 1.8 | -15
Cc1cccc2sc(NC(=O)CCNS(=O)(=O)c3cccs3)nc12 | 0.2 | 0.2 | 82* | 1.2 | 78*
COC(=O)c1ccc(N2CCCCC2)c(NS(=O)(=O)c2ccc(C)cc2)c1 | 0.1 | 0.7 | 32 | 1.7 | 87*
CCCCNc1ncnc2c1cnn2-c1ccc(C)cc1C | 0.7 | 0.7 | 26 | 1.2 | 29
CC(=O)C1=C(O)C(=O)N(c2nccs2)C1c1ccc(Br)cc1 (stereo not given) | 0.4 | 0.9 | 15 | 1 | 57*
CCN(CC)C(=O)CSC1=Nc2ccccc2C2=NC(c3ccccc3)C(=O)N12 (stereo not given) | 0.4 | 0.7 | 26 | 1.4 | 61*
Clc1ccc(Cc2nc(-c3cccnc3)no2)cc1 | 0.6 | 0.5 | 54* | 1 | 40
CCOC(=O)c1c(NC(=O)c2cccs2)sc2c1CCC2 | 0.8 | 0.8 | 20 | 1 | 23
O=C(Nc1ccccc1C(=O)N1CCN(Cc2ccccc2)CC1)c1ccccn1 | 0.3 | 0.1 | 85* | 1.9 | 67*
CCOC(=O)C1=C(C)NC(=O)NC1c1cc(C)sc1C (stereo not given) | 1 | 0.9 | 7 | 0.9 | 0
c1ccc(CSc2nnc([C@@H]3CCCN3)o2)cc1 | 0.9 | 0.8 | 16 | 1 | 10
c1ccc(-c2csc(-n3cnnn3)n2)cc1 | 0.9 | 0.4 | 62* | 0.8 | 12
Cc1nc2ccc(S(=O)(=O)NC(C(=O)Nc3nc4ccc(Cl)cc4s3)C(C)C)cc2s1 (stereo not given) | 0.1 | 0.2 | 84* | 1.8 | 92*
C=CCc1ccccc1OCC(=O)OCCNC(=O)c1cccnc1 | 0.8 | 0.9 | 10 | 1 | 18
O=C(NCc1ccc2c(c1)OCO2)c1ccc(CS(=O)(=O)c2ccc(Br)cc2)o1 | 0.1 | 0.5 | 55* | 0.9 | 95*
Cc1ccc(C(=O)ON=C2CCN(c3ccc([N+](=O)[O-])cc3)CC2)cc1 | 0.9 | 1 | 1 | 1 | 10
CCCCC(=O)NNC(=S)NC(=O)c1cccc([N+](=O)[O-])c1 | 0.7 | 0.9 | 7 | 1.5 | 25
COc1ccc(N2CCN(C(=O)c3ccc(NS(=O)(=O)c4ccc(F)cc4)cc3)CC2)cc1 | 0.1 | 0.8 | 24 | 1.6 | 91*
O=C1c2ccccc2C(=O)N1CCc1nc(-c2ccccn2)no1 | 0.9 | 0.7 | 29 | 0.9 | 8
Cc1cc(C)c(S(=O)(=O)N2CCN(CCO)CC2)c(C)c1 | 2.3* | 0.6 | 43 | 1 | -129
O=C(Nc1cc(Cl)ccc1Cl)C1CC(=O)N(c2ccc(Br)cc2)C1 (stereo not given) | 0.8 | 0.8 | 19 | 0.8 | 21
SMILES | CYP2C9 activ | CYP2C19 activ | CYP2C19 inhib | PLAP act | CYP2C9 inhib
COCCN(CCOC)S(=O)(=O)c1ccc(C(=O)Nc2nnc(C)o2)cc1 | 1.1 | 1.2 | -18 | 1.1 | -12
O=C(c1ccccc1)N1CCN(Cc2ccccc2Br)CC1 | 0.2 | 0 | 98* | 1.4 | 76*
Cc1csc(NC(=O)c2ccoc2C)n1 | 0.2 | 0 | 100* | 1.2 | 80*
O=C(c1ccccc1)N(Cc1ccccc1)c1ccccn1 | 0.7 | 0.4 | 57* | 0.8 | 33
O=C(CSc1ncnc2c1cnn2-c1ccccc1Cl)N1CCN(C(=O)c2ccco2)CC1 | 0.6 | 0.9 | 14 | 1.2 | 41
CCOC(=O)N=S(=O)(Oc1ccc([N+](=O)[O-])cc1)c1ccccc1 (stereo not given) | 0.7 | 0.2 | 78* | 0.9 | 29
Cn1c(SCc2cccc(F)c2)nnc1-c1ccccn1 | 0.7 | 0.7 | 30 | 0.8 | 34
Cc1nn2c(-n3ccnc3C)c3c(nc2c1-c1ccccc1)CCC3 | 0.4 | 0.1 | 90* | 1.5 | 62*
Oc1ccccc1CN1CCCN(Cc2ccccc2O)C1 | 1 | 0.6 | 44 | 1.3 | -4
CCOC(=O)N1CCC(NC(=O)Cn2nc(-c3ccccc3)ccc2=O)CC1 | 1 | 1 | 4 | 1.1 | -4
Cc1csc(SCC(=O)Nc2ncc(Cl)c(C)c2Cl)n1 | 0.8 | 0.6 | 38 | 0.9 | 17
COc1ccc(OC)c(/C=N/N(C)c2ccccc2)c1 | 0.4 | 0.3 | 67* | 1.5 | 56*
COc1cc(CNC(=O)c2ccc(Cn3nc(C)c(Cl)c3C)o2)cc(OC)c1 | 1.2 | 0.4 | 62* | 0.9 | -21
CCOC(=O)C1=C(C)NC(C)=C(C(=O)OCC)C1c1cc2ccc(C)cc2[nH]c1=O | 0.5 | 0.7 | 25 | 1.5 | 54*
Clc1ccc(NCc2nnc3n2CCCCC3)cc1 | 1 | 0.5 | 55* | 0.9 | 2
COc1ccc(-c2nnc3ccc(SCC(=O)N4CCCCC4)nn23)cc1OC | 1.1 | 1 | 0 | 1 | -6
c1ccc(-c2ccccc2-c2nc(-c3cccnc3)no2)cc1 | 0 | 0.3 | 73* | 0.9 | 96*
NNC(=O)CNC(c1ccccc1)c1cc(Br)ccc1NC(=O)CCN1CCOCC1 (stereo not given) | 0.9 | 0.8 | 16 | 1.2 | 11
Cn1c(C(=O)NCC2CCCO2)cc2c(=O)n3ccccc3nc21 (stereo not given) | 0.8 | 0.8 | 25 | 1 | 22
Cc1ccc(/C=c2\s/c(=C(/C#N)C(=O)N3CCCC3)n(Cc3ccco3)c2=O)s1 | 0.8 | 0.9 | 13 | 1.5 | 23
CC(CC(=O)O)CC(=O)Nc1ccccc1C(=O)O (stereo not given) | 1.2 | 1.2 | -18 | 1 | -18
Cn1c(=O)c2c(nc(CN3CCN(C(=O)c4ccco4)CC3)n2CCCc2ccccc2)n(C)c1=O | 0.1 | 0.5 | 50 | 1.4 | 85*
CC(C)(C)c1ccc(C2C3=C(CCCC3=O)NC3=C2C(=O)c2ccccc23)cc1 (stereo not given) | 0.8 | 1 | -4 | 1 | 18
COc1ccc(-c2[nH]ncc2/C=C(/C#N)C(=O)NC2CCCCCC2)cc1 | 0.7 | 0.8 | 17 | 1.1 | 33
C=C(C)Cn1c(=O)c2c(nc3n2CCN3c2cccc(Cl)c2C)n(C)c1=O | 0.5 | 0.9 | 6 | 1.3 | 50*
O=C(CCNc1cccc(C(F)(F)F)c1)c1ccco1 | 1.7 | 0.7 | 32 | 0.8 | -67

Screening data as filed in PubChem.
